High-throughput results as filed in PubChem.
ATXN2 expr inh: Primary qHTS for Inhibitors of ATXN expression | HEK-293 ATXN2-luciferase reporter, luminescence, 24 h | Potency, µM (top dose mostly 57 µM), usual class: inhibitors | 360,000 compounds, 0.72% hits; also: nearly all actives have a fitted effect of over 55% in size
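qHTS (up to 57 uM final) was run with 24 h compound exposure of reporter cells at 37 °C. Each well was multiplexed: SteadyGlo luminescence measured ATXN2-luciferase expression after a fluorogenic Gly-Phe-AFC viability readout (25 uM final).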
ATXN viability: Viability Counterscreen for Primary qHTS for Inhibitors of ATXN expression. S2 cells (HEK-293 line with an ATXN2-luciferase reporter) viability, CellTiter-Fluor protease fluorescence, 24 h. Potency, µM (doses to about 56.7 µM), actives largely listed as cytotoxic. 400,000 compounds, 0.49% hits; also: nearly all actives have a fitted effect of over 40% in size
TGFb inhibitor: qHTS for Inhibitors of TGF-b; HepG2 CAGA-GFP TGF-b/SMAD3 reporter, GFP fluorescence, 18 h; TGF-beta stimulated, 500 pg/mL final; Potency, µM (doses to about 46.1 µM), usual class: inhibitors; 410,000 compounds, 1.2% hits; AID 588855, 2011; also: nearly all actives have a fitted effect of over 65% in size
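HEPG2 CAGA-GFP cells (1000/well, DMEM with 1% FBS) were pre-incubated 2 h at 37 degrees C, given compound by pin tool, then stimulated with TGF-beta at 500 pg/mL final for 18 h before per-cell GFP fluorescence imaging.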
TDP1 cell noCPT: qHTS for Inhibitors of human tyrosyl-DNA phosphodiesterase 1 (TDP1): qHTS in cells in absence of CPT | Potency, µM (highest dose often 46.2 µM), hits mostly inhibitors | DT40 Tdp1-/- hTDP1 cells, no CPT, ATP luminescence, 48 h | 420,000 compounds, 15% hits | AID 686978, 2013; also: nearly all actives have a fitted effect of over 55% in size
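Cells were dispensed at 400 per well, compounds added by pin tool, plates incubated ≥48 hr at 37 °C, then CellTiter-Glo added for 30 min at room temperature before luminescence reading. Line: DT40 Tdp1-/- complemented with hTDP1; camptothecin omitted.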
DT40 TDP1 CPT: qHTS for Inhibitors of human tyrosyl-DNA phosphodiesterase 1 (TDP1): qHTS in cells in presence of CPT. AID 686979, 2013. chicken DT40 Tdp1-/-;hTDP1 cells + 20 nM CPT, ATP luminescence, 48 h. 420,000 compounds, 12% hits. Potency, µM (series often up to 46.2 µM), hits mostly inhibitors; also: nearly all actives have a fitted effect of over 55% in size
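Cell growth measured by CellTiter-Glo luminescence after a minimum 48 h, 37 C compound exposure with 20 nM CPT in Tdp1-knockout DT40 cells stably expressing hTDP1, seeded 400/well; qHTS titration format.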
HepG2 viability: qHTS for Inhibitors of TGF-b: Cytotox Counterscreen; HepG2 CAGA-GFP viability, ATP luminescence, 18 h; AID 588856, 2011; Potency, µM (titrated, usually from 46.1 µM), most hits filed as cytotoxic; 410,000 compounds, 0.76% hits
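CellTiter-Glo luminescence gave cytotoxicity after 18 hours at 37 degrees C. The cells were HepG2 CAGA-GFP in 1% FBS DMEM, stimulated with 500 pg/mL TGF-beta after compound addition. %Activity was normalised to no-cell wells (complete cell-killing) and DMSO (no toxicity), and curves were fitted and classified.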
Each line names hits and unclear results; the compound was inactive in the other large screens. Rows were chosen to be rich in hits. Some 17% of all compounds tested hit in one or more screens of this group. Calls follow the shape of the dose curve; as a rule, active = well fitted curve in the direction sought with a large enough effect; inconclusive = small, poorly fitted or top-dose-only effect, or another doubt; inactive = no such curve, though single readings can be large; an effect the other way counts as inactive or inconclusive.

CN(C)c1ccc(/C=C(\Cl)c2nc3ccccc3s2)cc1	ATXN2 expr inh inconclusive, ATXN viability inconclusive, TDP1 cell noCPT 20.6µM, DT40 TDP1 CPT 16.4µM
CC[C@@]1(C(=O)OC)N[C@H](CN(C)C(=O)COC)[C@@H]2C(=O)N(Cc3ccccc3)C(=O)[C@@H]21	none
O=C1/C(=C/c2cccnc2)SC(=S)N1C1CCS(=O)(=O)C1 (stereo unspecified)	TDP1 cell noCPT 9.2µM, DT40 TDP1 CPT 10.3µM
COC(=O)c1ccc(NS(=O)(=O)c2cc(-c3cc(C)no3)ccc2OC)cc1	ATXN viability inconclusive, TDP1 cell noCPT 2.91µM, DT40 TDP1 CPT 3.66µM (no result: ATXN2 expr inh)
CCOc1ccc(CCNC(=O)CCc2nnc3ccc(N4CCCCC4)nn23)cc1OCC	TDP1 cell noCPT 12µM, DT40 TDP1 CPT inconclusive
CCc1ccc(NC(=O)N2CCN(Cc3cc(=O)n4nc(-c5ccccc5OC)sc4n3)CC2)cc1	ATXN viability inconclusive, TDP1 cell noCPT 15µM, DT40 TDP1 CPT inconclusive
COC(=O)[C@@H]1CCCN1Cc1ccc2c(c1)CN(Cc1ccccc1)CCO2	none (no result: ATXN2 expr inh, TGFb inhibitor, HepG2 viability)
CCNC(=S)NNC(=O)c1cc(-c2ccc(OCC)cc2)nc2ccccc12	TDP1 cell noCPT 4.5µM, DT40 TDP1 CPT 5µM, HepG2 viability 7.9µM
Cc1ccccc1OCC(=O)NCC(=O)OC(c1ccccc1)c1ccccc1	none (no result: ATXN2 expr inh, ATXN viability)
Cc1cccn2c(=O)c(-c3nnn[nH]3)cnc12	none (no result: TGFb inhibitor, HepG2 viability)
Cc1cc(Nc2cccc(Cl)c2)nc2ccc(NC(=O)Cc3c(F)cccc3Cl)cc12	ATXN2 expr inh inconclusive, TDP1 cell noCPT 7.3µM, DT40 TDP1 CPT 13µM
Cc1cccc(NC(=S)NC(=O)/C=C/c2ccco2)c1	TDP1 cell noCPT inconclusive, DT40 TDP1 CPT 3.3µM
CC(=O)Nc1ccc(S(=O)(=O)N2CCC(c3nc4c(nnn4Cc4ccccc4Cl)c(=O)[nH]3)CC2)cc1	none
C=CS(=O)(=O)N(Cc1ccccc1Br)[C@H](CO)Cc1ccccc1	ATXN2 expr inh 15.8µM, ATXN viability 12.6µM, TGFb inhibitor inconclusive, TDP1 cell noCPT 7.08µM, DT40 TDP1 CPT 7.94µM
COc1ccc(NC(=O)CN(c2cccc(C)c2C)S(=O)(=O)c2ccccc2)cc1OC	TDP1 cell noCPT inconclusive, DT40 TDP1 CPT 23µM
COc1ccc(OCCOc2ccc(C)nc2[N+](=O)[O-])cc1	none
Cc1ccc(S(=O)(=O)N(CC(=O)N2CCCCC2)c2cccc(C)c2)cc1	TDP1 cell noCPT inconclusive, DT40 TDP1 CPT inconclusive
CCN(CC)CCN(C(=O)c1ccc(S(=O)(=O)N(C)C2CCCCC2)cc1)c1nc2c(C)cccc2s1	TGFb inhibitor inconclusive, TDP1 cell noCPT 21µM, DT40 TDP1 CPT 23µM
CC(C)C(C)NC(=O)CN1C(=O)NC2(CCc3ccccc32)C1=O (stereo unspecified)	none
c1ccc(CNc2ncnc3ccc(-c4cccnc4)cc23)cc1	TDP1 cell noCPT 16µM, DT40 TDP1 CPT 15µM (no result: ATXN2 expr inh, ATXN viability, TGFb inhibitor, HepG2 viability)
O=C(Nc1nc(-c2ccc3c(c2)OCCO3)cs1)C1CC(=O)N(c2ccc3c(c2)OCCO3)C1 (stereo unspecified)	TDP1 cell noCPT inconclusive, DT40 TDP1 CPT 11.2µM (no result: ATXN2 expr inh, ATXN viability)
COc1ccc(S(=O)(=O)Nc2ccc3c(c2)C(=O)N([C@H](C)CO)C[C@H](C)[C@@H](CN(C)C(=O)Nc2ccc(F)cc2)OCCCC[C@H](C)O3)cc1	TDP1 cell noCPT 23µM, DT40 TDP1 CPT inconclusive
COc1ccc2[nH]c(=O)c(-c3nnn(-c4ccc(F)cc4)n3)cc2c1	TDP1 cell noCPT 16.4µM, DT40 TDP1 CPT 4.61µM
O=C(Nc1ccc2c(c1)OCCO2)c1cc(-c2ccccc2)nc2ccccc12	TDP1 cell noCPT 23µM, DT40 TDP1 CPT inconclusive
COc1cc([N+](=O)[O-])ccc1-c1ccc(/C=N\n2cnnc2)o1	TDP1 cell noCPT 1.8µM, DT40 TDP1 CPT 1.6µM (no result: ATXN2 expr inh)
COCCN(C(=O)COC(=O)c1ccc(Br)o1)c1c(N)n(Cc2ccccc2)c(=O)[nH]c1=O	none (no result: ATXN2 expr inh)
COC(=O)c1ccc(CSc2nnc(NC(=O)C3CC(=O)N(c4ccc5c(c4)OCCO5)C3)s2)cc1 (stereo unspecified)	ATXN viability inconclusive, TGFb inhibitor inconclusive, TDP1 cell noCPT 20.6µM, DT40 TDP1 CPT 23.1µM
Cc1cc(-c2ccccc2)nc(N/N=C/c2cccnc2)n1	none
COC(=O)C1=C(C)N(Cc2ccccc2)C(=NCCc2ccccn2)N[C@H]1c1cccc(F)c1	ATXN2 expr inh inconclusive, ATXN viability inconclusive, TDP1 cell noCPT inconclusive, DT40 TDP1 CPT 16µM
COc1cccc(NC(=S)N(CCCN2CCCC2)Cc2ccco2)c1	none
O=C(Cc1csc(Nc2nc(=S)[nH]c3ccccc23)n1)N1CCN(c2cccc(Cl)c2)CC1	TDP1 cell noCPT 15µM, DT40 TDP1 CPT 15µM (no result: ATXN viability)
Nc1[nH]c(=O)nc2c1ncn2C1OC(CO)C(O)C1O (stereo unspecified)	TDP1 cell noCPT inconclusive, DT40 TDP1 CPT inconclusive (no result: ATXN2 expr inh, ATXN viability)
Cc1ccc2nc(COc3ccccc3NC(=O)c3ccc(F)cc3)cc(=O)n2c1	none (no result: ATXN2 expr inh, ATXN viability)
Cn1cccc1C(=O)N1CCC2(CCN(Cc3ccncc3)CC2)CC1	none (no result: ATXN2 expr inh, ATXN viability, TGFb inhibitor, HepG2 viability)
CCN(CC)C(=O)c1nc(-c2cccc3ccccc23)no1	TDP1 cell noCPT 16µM, DT40 TDP1 CPT inconclusive (no result: ATXN2 expr inh)
COc1cc(/C=C/C(=O)c2c(O)cc(C)oc2=O)cc(OC)c1O	TDP1 cell noCPT inconclusive, DT40 TDP1 CPT inconclusive
CCOC(=O)C1(C)CCCN(C(=O)c2ccc(OC)c(OC)c2)C1 (stereo unspecified)	none
C=C(C)Cn1c(CN(C)Cc2ccccc2)nc2c1c(=O)n(C)c(=O)n2C	ATXN2 expr inh inconclusive, TDP1 cell noCPT 5.2µM, DT40 TDP1 CPT 7.3µM
C#CCOc1ccc(Cl)cc1/C=C1/C(=O)ON=C1C	TDP1 cell noCPT inconclusive, DT40 TDP1 CPT 23µM
Cc1ccc(S(=O)(=O)N2C[C@@H]3[C@H]4CC[C@H](C4)[C@@H]3[C@@H](C)C2CC(=O)c2ccccc2)cc1 (stereo partly specified)	TDP1 cell noCPT 23µM, DT40 TDP1 CPT inconclusive
COc1ccc(C=C(C#N)C(=O)c2ccccc2)cc1	none (no result: TGFb inhibitor, HepG2 viability)
